The target in test [1] is Mitogen-activated protein kinase 10 (Mus musculus) (UniProt Q61831). The test is described as follows: JNK3 AlphaScreen Assay (AID 530; active means well fitted curve in either direction with a large enough effect, not every such curve was filed as active;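 further: kinase came from lysate of stimulated human HepG2 cells; signal reports phosphorylation of biotinylated GST-cJun 1-79 at Ser73 with 10 µM ATP; on the % scale 0 is the no-effect control and ±100 the full control effect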). In outline: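 JNK3 came from HepG2 lysates pre-activated with IL-1beta and TNF-alpha and phosphorylated biotinylated GST-cJun (1-79) at 10 uM ATP, pH 7.6, room temperature. Compounds were titrated. AlphaScreen signal used anti-phospho-cJun (Ser73) antibody.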
(In Alpha technology, singlet oxygen from a donor bead excites a nearby acceptor bead.)

Test [2] deals with 3',5'-cyclic-AMP phosphodiesterase 4B (Homo sapiens) (UniProt Q07343). The test is described as follows: qHTS Assay for Inhibitors of PDE-IV (AID 607; active means well fitted activation curve with a large enough effect in the main read-out, with a control signal flat, not every such curve was filed as active; further: potency means the concentration at half of the fitted maximal effect). In outline:
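ACTOne HEK293 cells carry a modified cAMP-gated CNG channel and express endogenous PDE4; plated 1000 cells/well, compounds up to 22.9 uM final. Membrane-potential dye fluorescence (ex 535/em 590) was read; parental cells received 10 uM forskolin + 100 uM RO 20-1724.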
On the technique in general: qHTS replaces the single test concentration by a dilution series.

The target in test [3] is Glucocorticoid receptor (Homo sapiens) (UniProt P04150). Description: GR-EFC Redistribution (AID 451; calls by dose curve; further: potency means the concentration at half of the fitted maximal effect). As to conditions: CHO-K1 GR-EFC translocation, beta-gal luminescence, 2 h. Summed up: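 CHO-K1 cells stably expressing nuclear-localized β-gal enzyme acceptor and GR fused C-terminally to the enzyme donor fragment; ligand-driven nuclear translocation restores β-gal by complementation. Compounds titrated up to 46 uM final, 2 h at 37 °C; luminescence read.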

Test [4] in a line: Cell Viability - N2a (AID 540).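 Further: plate controls were DMSO alone for no effect and tamoxifen control for full effect; nearly all actives have a fitted effect of over 45% in size.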 As to conditions: N2a mouse neuroblastoma cell viability; activity change, negative = cytotoxicity: at 92.2 µM (top of the series). Summed up:
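Mouse neuroblastoma N2a cells (1500/well) were preincubated 5 hr at 37 °C, then exposed to compounds for 40 hr at 37 °C in complete medium. Viability was read as intracellular ATP by CellTiter-Glo luminescence; AC50 from Hill fits.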

The nature of test [5]: Cell Viability - NIH 3T3 (AID 541).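 Further: plate controls were DMSO alone for no effect and tamoxifen positive control for full effect; nearly all actives have a fitted effect of over 25% in size.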 Conditions: NIH 3T3 cell viability, qHTS; activity change, negative = cytotoxicity: at 92.2 µM (top of the series). Summed up:
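NIH 3T3 mouse embryo fibroblasts (1000 cells/well) were plated in complete medium and treated with compound for 40 hr at 37 °C. Viability was read as intracellular ATP by CellTiter-Glo luminescence; AC50 values came from Hill-equation fits of concentration-response data.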

The nature of test [6]: Cell Viability - HUV-EC-C (AID 542). Further: on the % scale 0 is the no-effect control and ±100 the full control effect; nearly all actives have a fitted effect of over 35% in size. Summed up:
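HUV-EC-C normal human vascular endothelial cells, 1000 cells/well, pre-incubated 5 hr at 37 °C, then exposed to compounds for 40 hr at 37 °C in complete medium. Viability measured as intracellular ATP by CellTiter-Glo luminescence; AC50 from Hill fits.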

Test [7] in a line: Cell Viability - H-4-II-E (AID 543). Further: on the % scale 0 is the no-effect control and ±100 the full control effect; nearly all actives have a fitted effect of over 35% in size. In outline:
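Rat hepatoma H-4-II-E cells (1500/well) were plated, incubated 5 hr at 37 °C, then exposed to compounds for 40 hr at 37 °C. Cellular ATP was read by CellTiter-Glo luminescence; AC50 came from Hill-equation fits of concentration-response data.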

The nature of test [8]: Cell Viability - SH-SY5Y (AID 544). Further: nearly all actives have a fitted effect of over 55% in size. Conditions: SH-SY5Y neuroblastoma cell viability; viability change, negative = cytotoxic: at 92.2 µM (top of the series). In outline: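 Human neuroblastoma SH-SY5Y cells (1500/well) in complete medium were exposed to compounds for 40 hr at 37 °C; intracellular ATP was then quantified by CellTiter-Glo luminescence after 20 min at room temperature. AC50 came from Hill-equation concentration-response fits.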

Test [9] in a line: Cell Viability - Renal Proximal Tubule (AID 545). Further: nearly all actives have a fitted effect of over 40% in size. Summed up: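 Rat renal proximal tubule primary cells, 1000/well, exposed to compounds for 40 hr at 37 °C in complete medium; cellular ATP read by CellTiter-Glo luminescence. AC50 from concentration-response fitted with standard Hill equation.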
The nature of test [10]: Cell Viability - Mesenchymal (AID 546).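 Further: cells exposed to compound for 40 hours before reading.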 In outline:
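Normal human renal glomerulus-derived kidney mesenchymal cells, 1000 per well in complete medium, were treated with compounds for 40 hr at 37 °C. Viability was read as intracellular ATP by CellTiter-Glo luminescence; AC50 values came from Hill-equation fits of qHTS concentration-response data.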

Test [11] can be described thus: Cellular Toxicity (caspase-3) HepG2 (AID 654).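 Further: cells exposed to compound for 16 hours before reading; 0% = DMSO alone and 100% = caspase signal from 100 µM tamoxifen.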 In outline: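 HepG2 cells (1500/well) in complete medium were treated with compounds for 16 hr at 37 °C. Caspase-3/7 activity was then read as luminescence from peptide-aminoluciferin cleavage. AC50 came from Hill fits, normalized to DMSO and 100 uM tamoxifen.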
Test [12] is described as follows: Cellular Toxicity (caspase-3) Jurkat (AID 655).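 Further: cells exposed to compound for 16 h at 37 °C before reading.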 In outline:
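Jurkat cells (5000/well) in complete medium exposed 16 h at 37 C; caspase-3/7 activity read by Caspase-Glo luminescence after 20 min at room temperature. Normalized to DMSO and 100 uM tamoxifen; AC50 from Hill fits.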

Test [13] is described as follows: Cellular Toxicity (caspase-3) HUV-EC-C (AID 656). In outline:
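HUV-EC-C cells (1000/well) in complete medium, compound-treated 16 h at 37 °C; caspase-3/7 activity read by Caspase-Glo 3/7 luminescence. Normalized to DMSO (basal) and 100 uM tamoxifen (100%); AC50 from Hill-equation concentration-response fits.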

Test [14] in a line: Cellular Toxicity (caspase-3) SHSY5Y (AID 657). In outline: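 SH-SY5Y human neuroblastoma cells, 1500/well, exposed to compound for 16 hours at 37 °C in complete medium. Caspase-3/7 activity read by Caspase-Glo luminescence after 1 hr at room temperature, normalized to DMSO and 10 uM staurosporine; AC50 from Hill fit.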
A short description of test [15]: Cellular Toxicity (caspase-3) BJ (AID 658).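 Further: 0% = DMSO basal and 100% = 10 µM staurosporine.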 Summed up: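 Luminescent aminoluciferin-substrate cleavage reports caspase 3/7 activity in normal human BJ fibroblasts after 16 hr compound exposure at 37 °C. Normalized to DMSO (basal) and 10 uM staurosporine (100%); AC50 from Hill fit of concentration-response.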
The nature of test [16]: Cellular Toxicity (caspase-3) Mesangial (AID 660).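 Further: cells exposed to compound for 16 h before the caspase read.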 Summed up:
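Human renal glomerular mesangial cells (1000/well) were treated with compounds for 16 h at 37 °C in complete medium, then caspase 3/7 activity was read by Caspase-Glo luminescence. Data were normalized to DMSO and 100 uM tamoxifen; AC50 from Hill fits.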

Test [17] can be described thus: Cellular Toxicity (caspase-3) H-4-II-E (AID 663).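 Further: cells exposed to compound for 16 hr before readout.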 In outline: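 Luminescence from caspase-cleaved aminoluciferin substrate, read 20 min after reagent addition, reports caspase 3/7 activation in rat H-4-II-E cells after 16 hr compound exposure. Normalized to DMSO (basal) and 100 uM tamoxifen (100%); AC50 from Hill fits.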
A short description of test [18]: Cellular Toxicity (caspase-3) Hek293 (AID 664).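 Further: cells exposed to compound for 16 h at 37 °C before readout.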 Conditions: HEK293 caspase-3 activation; caspase-3 activation: at 92.2 µM (top of the series), DMSO = 0%, 100 µM tamoxifen = 100%. In outline:
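HEK293 cells were exposed to compounds in complete medium for 16 hr at 37 °C, then caspase-3/7 activity was read by Caspase-Glo 3/7 luminescence after 20 min at room temperature. Data normalized to DMSO and 100 uM tamoxifen; AC50 from Hill fits.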

Test [19] is described as follows: Cellular Toxicity (caspase-3) N2a (AID 665).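 Further: compound exposure lasted 16 h at 37 °C before readout.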 Summed up:
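Mouse N2a neuroblastoma cells (1500/well) were treated with compounds for 16 h at 37 °C, then caspase-3/7 activity was read by Caspase-Glo luminescence after 1 h at room temperature. Data were normalized to DMSO and 10 uM staurosporine; AC50 from Hill fits.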

“And” between values parts separate entries of the source, which are not always exact repeats. Equal values may be shown once. Results filed as inconclusive are left out. Some structures have more than one record in an assay (separate samples or runs), and their calls can disagree. The source made the active and inactive calls. Unless noted, the call rests on the fitted dose curve; in most records, active means well fitted curve in the direction sought with a large enough effect; inconclusive means small, poorly fitted or top-dose-only effect, or another doubt; inactive means no such curve, though single readings can be large; an effect the other way counts as inactive or inconclusive.

Glucocorticoid receptor (Homo sapiens), sequence (P04150 whole entry, looked up, the tested form may be a part): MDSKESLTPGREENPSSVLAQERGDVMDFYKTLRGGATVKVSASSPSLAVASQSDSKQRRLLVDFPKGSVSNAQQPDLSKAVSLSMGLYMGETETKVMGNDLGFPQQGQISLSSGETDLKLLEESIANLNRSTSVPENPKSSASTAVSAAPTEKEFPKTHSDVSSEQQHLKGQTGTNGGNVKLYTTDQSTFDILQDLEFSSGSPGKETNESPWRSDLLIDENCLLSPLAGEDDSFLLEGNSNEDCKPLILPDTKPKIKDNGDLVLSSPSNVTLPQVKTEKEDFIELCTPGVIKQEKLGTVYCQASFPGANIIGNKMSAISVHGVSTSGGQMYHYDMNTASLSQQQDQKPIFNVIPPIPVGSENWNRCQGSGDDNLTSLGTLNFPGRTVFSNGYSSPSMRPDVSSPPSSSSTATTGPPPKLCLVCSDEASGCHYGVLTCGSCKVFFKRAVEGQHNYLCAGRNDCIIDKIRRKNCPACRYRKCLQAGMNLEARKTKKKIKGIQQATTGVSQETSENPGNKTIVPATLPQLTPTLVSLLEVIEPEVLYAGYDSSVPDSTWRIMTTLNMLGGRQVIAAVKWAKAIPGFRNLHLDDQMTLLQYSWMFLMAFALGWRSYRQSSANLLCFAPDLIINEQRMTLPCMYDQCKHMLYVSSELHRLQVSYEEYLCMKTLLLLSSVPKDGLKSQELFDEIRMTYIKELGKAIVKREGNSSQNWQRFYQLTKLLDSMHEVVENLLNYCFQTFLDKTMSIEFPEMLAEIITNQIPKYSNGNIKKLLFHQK
3',5'-cyclic-AMP phosphodiesterase 4B (Homo sapiens), sequence (Q07343 whole entry, looked up): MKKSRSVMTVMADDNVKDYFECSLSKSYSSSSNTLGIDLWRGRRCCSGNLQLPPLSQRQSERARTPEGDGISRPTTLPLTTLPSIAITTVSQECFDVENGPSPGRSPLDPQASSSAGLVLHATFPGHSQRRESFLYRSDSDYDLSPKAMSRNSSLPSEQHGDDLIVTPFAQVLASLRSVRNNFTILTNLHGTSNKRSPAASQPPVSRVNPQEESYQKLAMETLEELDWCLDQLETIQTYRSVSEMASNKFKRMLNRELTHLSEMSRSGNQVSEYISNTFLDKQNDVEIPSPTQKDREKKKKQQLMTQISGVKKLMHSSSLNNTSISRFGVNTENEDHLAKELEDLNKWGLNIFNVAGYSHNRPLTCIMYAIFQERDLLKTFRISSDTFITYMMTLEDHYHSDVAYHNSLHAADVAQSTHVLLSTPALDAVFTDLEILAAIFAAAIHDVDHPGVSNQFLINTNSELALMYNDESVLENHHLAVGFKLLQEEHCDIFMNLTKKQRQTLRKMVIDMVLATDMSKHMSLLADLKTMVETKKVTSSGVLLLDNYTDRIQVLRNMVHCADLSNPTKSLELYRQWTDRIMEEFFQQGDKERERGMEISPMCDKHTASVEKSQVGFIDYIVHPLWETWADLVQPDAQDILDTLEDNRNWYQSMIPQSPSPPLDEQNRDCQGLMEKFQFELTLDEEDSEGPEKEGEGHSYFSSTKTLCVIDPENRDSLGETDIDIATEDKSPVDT

As for `CN(Cc1cnc2nc(N)nc(N)c2n1)c1ccc(C(=O)N[C@@H](CCC(=O)O)C(=O)O)cc1`, the compound was called inactive in [1]. Besides, in test [2], the Potency entry is “inactive”.
On to `CC[C@@]1(O)C(=O)OCc2c1cc1n(c2=O)Cc2cc3c(CN(C)C)c(O)ccc3nc2-1`, for which the Potency in [3] is > 9.22 µM (inactive). Also, in test [1], the activity change, negative = inhibition was 4.05% [at 11.4 µM] (inactive). In addition, the Potency result in test [2] is “inactive”.
As for `CS(=O)(=O)Nc1ccc([N+](=O)[O-])cc1Oc1ccccc1`, the compound was called inactive in test [1]. Also, the Potency entry in test [2] is “inactive”.
Regarding `CCOC(=O)c1ncn2c1CN(C)C(=O)c1cc(F)ccc1-2`, in [2], the Potency entry was “inactive”.
Regarding `COc1nc(C)nc(Cl)c1NC1=NCCN1`, the Potency in test [3] is > 46 µM (inactive) and > 20.6 µM (inactive). Also, the outcome in [1] was inactive. In addition, the Potency result in [2] is “inactive”.
As to `CN1C(C(=O)Nc2ccccn2)=C(O)c2ccccc2S1(=O)=O`, the Potency in test [3] is > 46 µM (inactive) and > 20.6 µM (inactive). The call in test [1] was inactive. Also, the Potency entry in test [2] was “inactive”.
In the case of `Cn1c(=O)c2[nH]cnc2n(C)c1=O`, the outcome in [1], in [6], in test [10], in test [11], in test [13] and in test [14] was inactive. Also, the compound was classed as inactive in test [15], in [16], in test [17] and in test [19]. Also, the activity change, negative = cytotoxicity in test [4] was 8.85% (inactive). The Potency entry in [5], in [7], in [8], in [9], in [2] and in [12] was “inactive” in each case. Moreover, the Potency entry in test [18] is “inactive”.
`Cc1ccc(C(=O)Nc2ccc(S(=O)(=O)O)c3cc(S(=O)(=O)O)cc(S(=O)(=O)O)c23)cc1NC(=O)c1cccc(NC(=O)Nc2cccc(C(=O)Nc3cc(C(=O)Nc4ccc(S(=O)(=O)O)c5cc(S(=O)(=O)O)cc(S(=O)(=O)O)c45)ccc3C)c2)c1`: the Potency in test [3] is > 46 µM (inactive). The result in test [1] was inactive. In test [2], the Potency entry is “inactive”.
Take `CN(C)C(=O)C(CCN1CCC(O)(c2ccc(Cl)cc2)CC1)(c1ccccc1)c1ccccc1`: the Potency in [3] was > 46 µM (inactive) and > 20.6 µM (inactive); in test [2], “inactive and 3.79 µM (active)”. Also, in test [1], the compound was classed as inactive.
Regarding `COc1cc2nc(N3CCN(C(=O)c4ccco4)CC3)nc(N)c2cc1OC`, the call in [1] was inactive. For the same compound, the Potency result in [2] was “inactive”.
As to `Nc1ccn([C@H]2CC[C@@H](CO)O2)c(=O)n1`, the result in test [1], in test [6], in test [10], in [11], in [13] and in test [14] was inactive. The compound was called inactive in test [15], in [16], in test [17] and in [19]. For the same compound, the activity change, negative = cytotoxicity in [4] is -5.12% (inactive). Moreover, the Potency result in [5], in test [7], in [8], in [9], in test [12] and in test [18] was “inactive” each time.
For the compound `Nc1nnc(-c2cccc(Cl)c2Cl)c(N)n1`, the result in test [1] was inactive.
Still for that read-out and setting: the value for `CCCCc1oc2ccccc2c1C(=O)c1cc(I)c(OCCN(CC)CC)c(I)c1` was “inactive”.
Turning to `CCOC(=O)C(C)(C)Oc1ccc(Cl)cc1`, the Potency in [3] is > 46 µM (inactive). Further, in test [1], the compound was classed as inactive. Besides, the Potency result in [2] is “inactive”.

The record behind these values is PubChem BioAssay (NCATS).
